# Assays:
# [1] = tested on: P. falciparum NF54-pfs16-GFP early (I-III) stage gametocytes; assay: relative % inhibition of viable gametocyte number; higher = more gametocytocidal; details: stage: early (I-III) gametocyte, incubation 72 h
# Outline: (§1)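 NF54 pfs16-GFP gametocytes, magnet-isolated at early (I/IIa, day 2) or late (day 8) stage, were plated at 10% parasitaemia, 0.1% haematocrit in 384-well poly-D-lysine imaging plates with compound in duplicate at 5 or 0.5 µM. Plates were incubated 72 h at 37°C, 5% CO2, 5% O2, then overnight with MitoTracker Red. Confocal imaging counted elongated GFP objects with MitoTracker signal above cut-off as viable gametocytes. Relative inhibition was normalised to in-plate vehicle and positive-control wells.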
# [2] = tested on: P. falciparum NF54-pfs16-GFP late (IV-V) stage gametocytes; assay: as above; details: stage: late (IV-V) gametocyte, incubation 72 h
# Outline: as §1
Compound,relative % inhibition ([1]; 0.5 µM),relative % inhibition ([1]; 5 µM),relative % inhibition ([2]; 0.5 µM),relative % inhibition ([2]; 5 µM)
Oc1ccccc1CN1CCC2(CCCN(Cc3ccccc3F)C2)C1 (configuration not stated),32.5%,93.8%,34.9%,61.2%
COc1ccc(Nc2nc(NCc3ccccc3)c3ccccc3n2)cc1,84.8%,98.1%,81.6%,107%
OCCNc1nc(Nc2ccc(Cl)c(Cl)c2)nc2ccccc12,-6.33%,-11%,53.9%,52.3%
COc1ccc2nc(N)nc(C)c2c1,15.7%,24.8%,10.6%,-4.54%
CCN(CC)CCNc1ncnc2c1[nH]c1ccc(Br)cc12,-15.3%,61.4%,12.4%,27.1%
C[n+]1c2ccccc2nc2ccc(NCCO)cc21,6.83%,0.402%,13.2%,4.26%
COc1ccc2c(=O)cc(C(Cl)(Cl)Cl)oc2c1,68.6%,85.1%,8.37%,15.5%
Cc1ccc(OCCCCCCNCCO)c(C)c1,2.04%,30.1%,-16.2%,-15.5%
Oc1c(CN2CCN(c3ccccc3F)CC2)cc(Br)c2cccnc12,15.7%,89.8%,22.3%,79.5%
OC(CNC1CCCC1)Cn1c2ccccc2c2ccccc21 (configuration not stated),15.6%,91.7%,24.2%,66%
CN1C=C(c2ccc3ccccc3n2)C(c2c[nH]c3ccccc23)c2ccccc21 (configuration not stated),16.1%,49.6%,19.8%,34.8%
Cc1cc(Nc2ccc3ccccc3c2)n2ncnc2n1,-10.4%,3.61%,1.55%,8.91%
CC(O)(c1ccc(Cl)cc1)C(CN1CCCCC1)c1ccccc1 (configuration not stated),20%,59.1%,14%,22.3%

# — the supplement of paper PMC3842684
